Consider 92 molecules from PubChem BioAssay AID1779 (Sanford-Burnham Center for Chemical Genomics, 2009).

Screen size: about 290,000 compounds; about 160 (0.055%) were called active. The entries come from a sample that favours actives as a whole. Unmarked numbers belong to inactive results. Rule as the data show it: active = inhibition above about 50%; inactive = the rest.

Chain of Tyrosine-protein phosphatase non-receptor type 22 (Homo sapiens) (Q9Y2R2 whole entry, looked up): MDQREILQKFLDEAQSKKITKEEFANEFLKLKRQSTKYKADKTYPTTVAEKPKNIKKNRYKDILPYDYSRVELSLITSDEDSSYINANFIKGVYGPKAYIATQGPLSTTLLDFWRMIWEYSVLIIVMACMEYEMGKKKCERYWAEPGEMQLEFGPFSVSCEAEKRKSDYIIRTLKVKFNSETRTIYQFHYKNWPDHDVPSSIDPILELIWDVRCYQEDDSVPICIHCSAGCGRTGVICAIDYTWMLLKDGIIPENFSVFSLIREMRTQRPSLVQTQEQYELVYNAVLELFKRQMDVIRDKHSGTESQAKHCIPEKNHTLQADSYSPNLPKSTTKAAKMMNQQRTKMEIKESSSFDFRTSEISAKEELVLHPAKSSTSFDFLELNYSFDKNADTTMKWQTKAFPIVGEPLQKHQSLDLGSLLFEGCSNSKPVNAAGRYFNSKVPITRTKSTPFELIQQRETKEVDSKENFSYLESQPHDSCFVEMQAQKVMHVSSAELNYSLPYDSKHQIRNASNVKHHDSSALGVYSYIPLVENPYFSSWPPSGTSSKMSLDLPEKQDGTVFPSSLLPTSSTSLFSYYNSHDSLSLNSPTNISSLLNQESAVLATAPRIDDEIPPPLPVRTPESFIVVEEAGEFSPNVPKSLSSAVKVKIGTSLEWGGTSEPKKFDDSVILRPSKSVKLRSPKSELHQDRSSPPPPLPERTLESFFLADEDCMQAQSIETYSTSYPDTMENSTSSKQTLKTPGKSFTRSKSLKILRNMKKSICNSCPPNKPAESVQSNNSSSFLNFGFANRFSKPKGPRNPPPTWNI

The assay addresses Tyrosine-protein phosphatase non-receptor type 22 (Homo sapiens) (UniProt Q9Y2R2). The assay can be described thus: PTPN22 lymphoid phosphatase activity blockers – biochemical, fluorescence intensity, uHTS (AID 1779).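 Also: plate controls were vehicle with enzyme for no effect and no enzyme for full effect.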 The conditions noted are these: recombinant LYP phosphatase, at 11.5 µM, active compounds read high.
With `Cc1ccc(S(=O)(=O)c2nc(-c3ccccc3)oc2NCCCN2CCOCC2)cc1`, the inhibition (usually the change of the read-out against control, counted positive when it falls) is 3.6%.
To `CCCNC(=O)c1ccccc1N1CCN(CCCCN2C(=O)C3CCCCN3C2=O)CC1` (configuration not stated) belongs -16.7%; to `CCOC(=O)c1c(C)[nH]c(C)c1C(=O)CSc1nc2ccccc2n1CC`, -7.1%; to `O=C1C=C(NCCNc2c(F)c(F)c(CO)c(F)c2F)CCC1`, 72.7% (active).
To `Cn1c(SCC(=O)N2CCN(c3ccccc3)CC2)nnc1-c1ccccc1` belongs -8.4%; to `CCOC(=O)c1c(NC(=O)COc2ncnc3ccccc23)sc(C)c1C`, 3.4%; to `COc1cc(=O)n(C)c2cc(N(C)C)ccc12`, -9.9%.
On to `COc1cccc(OC)c1C(=O)Nc1cccc(-c2ccc3nncn3n2)c1`, for which the inhibition was -6.9%.
To `COc1ccc(NC(=O)CC2C(=O)N(Cc3ccccc3)C(=S)N2CCN2CCOCC2)cc1` (configuration not stated) belongs -3.6%; to `COCCN(C(=O)c1csnn1)C(C(=O)NC1CCCCC1)c1ccc(C)cc1` (configuration not stated), -9.2%; to `O=C(O)c1ccc(NC(=S)NC(=O)c2ccc(-c3ccc(Br)cc3)o2)cc1`, 86.9% (active).
Then `Cc1c(Cl)cccc1NC(=S)N=Nc1c(O)n(CN2CCOCC2)c2ccccc12`, with -0.8%; and `CCOC1(C)OCC(=O)[C@]2(CCC3C4CCC5=CC(=O)C=CC5(C)C4C(=O)CC32C)O1` (some centres not stated), with 55.8% (active).
Then `CCN(CC)CCNC(=O)C1CCN(S(=O)(=O)N2CCCCC2)CC1`, with -7.2%; and `CCC1=C(OC(=O)N(CC)CC)N2C(=O)OC(=NCC3CC3)[C@]2(C)[C@H]2C1=CC[C@H]1C(=O)NC(=O)[C@H]12`, with -0.8%; and `C[C@]12C=CC(=O)C=C1CC[C@@H]1[C@@H]2C(=O)C[C@@]2(C)[C@H]1CC[C@]2(O)C(=O)CO`, with -5.9%.
Regarding `COc1ccc(C(C(=O)NC2CCCC2)N2CCc3ccccc32)cc1` (configuration not stated), the inhibition was 88.2% (active).
Then `NC(=O)CC(NC(=O)Cc1ccc(Br)cc1)c1ccc(NC2CCC2)c([N+](=O)[O-])c1` (configuration not stated), with -1.3%; and `O=C(O)c1ccc(-n2c(=O)c3ccccc3c3ccccc3c2=O)cc1`, with -4%.
Then `COc1ccc2cc(C(C)c3nc4ccccc4c(=O)n3N)ccc2c1` (configuration not stated), with 4.5%.
`CCC(=O)N(Cc1cc2cc(OC)ccc2[nH]c1=O)c1cccc(C)c1`: the inhibition is -4.9%.
To `O=C(O)C1CC=CCC1C(=O)Nc1ccc(F)c(F)c1` (configuration not stated) belongs 6.1%; to `C=CCc1ccc(OC)c(OC)c1`, -8.6%; to `Cc1nnc(SCc2cccs2)[nH]c1=O`, -5.9%.
Then `N#C/C(=C/c1ccccc1OCc1ccc(F)cc1)c1ccc(C(=O)O)cc1`, with -6.7%.
To `CC(C)CCNC(=O)c1ccc2c(Cl)c3c(nc2c1)CCC3` belongs 85.9% (active); to `COc1ccc(C(=O)N2CCN(C(=O)c3ccncc3)CC2)cc1`, -9.1%; to `COCCn1c(=N)c(S(=O)(=O)c2ccc(F)cc2)cc2c(=O)n3ccccc3nc21`, -34.1%.
On to `Cc1ccc2c(c1)N(C(=O)CCC(=O)NCc1ccccc1)CC(C)O2` (configuration not stated), for which the inhibition was -6.7%.
Consider `CCCCOc1ccc(CN2CCCCC2)cc1`, for which the inhibition is 67.8% (active).
To `CCOC(=O)C1CCN(C(=O)Nc2ccc3nc(C)c(C)nc3c2)CC1` belongs -2.2%.
To `COCCn1c(C)cc(C(=O)COc2ncnc3ccc(Br)cc23)c1C` belongs -1.5%; to `COc1ccc(CNC(=O)c2cc(-c3cc(C)ccc3O)n[nH]2)cc1`, -3.7%; to `CCS(=O)(=O)N1CCN(S(=O)(=O)c2ccc3ccccc3c2)CC1`, -9.2%.
Then `CC(=O)Nc1ccc(S(=O)(=O)N2CCC(NC(=O)C(Cc3ccc(C)cc3)NC(C)=O)CC2)cc1` (configuration not stated), with -16%; and `O=C(CC1C(=O)N(Cc2ccccc2)C(=S)N1CCN1CCOCC1)Nc1ccc(F)cc1` (configuration not stated), with 74.9% (active).
For `COc1cc2c(C#N)c(N3CCCCC3)nc(N)c2c(N)n1`, the inhibition was -1.1%.
To `CCOC(=O)c1ccc(N2C(=O)C3C(/C=C/c4ccccc4)OC4(C(=O)c5ccccc5C4=O)C3C2=O)cc1` (configuration not stated) belongs 7.3%.
To `COc1cc2c(cc1OC)-c1nnc(-c3ccco3)n1C1(CCCC1)C2` belongs -4.3%; to `N#CC(C(=O)NC1CCCCC1)=C1CCCCCC1`, 2.1%.
As for `CS(=O)(=O)N1CCN(C(=O)c2ccncc2)CC1`, the inhibition was -7.1%.
Then `Cc1ccc(S(=O)(=O)NNC(=O)c2ccoc2C)cc1`, with -5.8%.
Turning to `COc1ccc(Cc2nnc(NC(=O)c3ccccc3Cl)s2)cc1OC`, the inhibition is -9.8%.
For `CCOc1ccc(N(CC(=O)NC(C)C)C(=O)CCC(=O)Nc2ccccn2)cc1`, the inhibition is 2.9%.
Then `CSc1nc2ccc(NS(=O)(=O)c3ccc(Cl)s3)cc2s1`, with 1.1%.
As for `CS(=O)(=O)N1CCc2cc(C(=O)NC3CC3)ccc21`, the inhibition was -10.8%.
To `COc1cc2c(cc1OC)C(C(=O)N1CCCC1)C(c1ccccc1F)N(C)C2=O` (configuration not stated) belongs -2.7%; to `CC(O)CNc1nc2c(c(=O)n(Cc3ccc(Cl)c(Cl)c3)c(=O)n2C)n1C` (configuration not stated), -3.6%; to `Cc1ccc(NC(=O)COC(=O)c2cc(-c3cccs3)nn2-c2ccccc2)cc1[N+](=O)[O-]`, 74.9% (active).
For the molecule `Cc1c(C(=O)O)sc2nc(/C=C/c3cccc(F)c3)[nH]c(=O)c12`, the inhibition was -4.3%.
In the case of `Cc1ccc(N2CCN(CCCN3C(=O)C4CCCN4C3=O)CC2)cc1` (configuration not stated), the inhibition was 1.4%.
Turning to `CC1=NN(C(=O)c2ccc(Cn3ccc([N+](=O)[O-])n3)cc2)C(O)(C(F)(F)F)C1` (configuration not stated), the inhibition is 63.4% (active).
To `c1ccc(-c2nc(-c3ccccn3)nc(-c3ccccn3)n2)nc1` belongs -4%; to `CS(=O)(=O)c1ccc(Cl)c(S(=O)(=O)NCc2ccccc2)c1`, -8.1%; to `CC(=O)Nc1ccc(SCC(=O)Nc2ccc(Cl)cn2)cc1`, 77.1% (active).
Then `CCOC(=O)c1sc2nc3c(SCC(=O)O)cc(C(=O)c4cc(F)ccc4O)cn3c(=O)c2c1C`, with 5.2%.
Then `C=CCn1c(C)cc(C(=O)CN2NS(=O)(=O)c3ccccc3C2=O)c1C`, with -3.8%.
For `CCOC(=O)c1ccc2c(c1)C1C=CCC1C(C(=O)O)N2` (configuration not stated), the inhibition is 19.2%.
Regarding `CCc1nnc(NS(=O)(=O)c2ccc(NC(=O)c3cccc4ccccc34)cc2)s1`, the inhibition was 1.6%.
Then `CCOC(=O)c1ccc(-c2ccc3c(=O)c4ccccc4n(C)c3c2)cc1F`, with -15.2%.
As for `CN(C)S(=O)(=O)N1CCN(S(=O)(=O)c2ccc3ccccc3c2)CC1`, the inhibition is 71.6% (active).
To `Cc1cc([N+](=O)[O-])ccc1NC(=O)CCC(=O)N1CCCCC1` belongs -5.2%; to `CCC(=O)Nc1ccc2nc3c(=O)[nH]c(=S)[nH]c3nc2c1`, -5.4%.
Then `COc1ccc(N2CCN(C(=O)c3ccc(S(=O)(=O)N4CCCC4)cc3)CC2)cc1`, with -0.4%; and `C=CCN(CC=C)C(=S)NC(=O)/C=C/c1ccc(OC)cc1`, with 8.3%; and `COC(=O)CSCC(=O)Nc1nnc(-c2cccc(C)c2)s1`, with 5%.
In the case of `COc1ccc(Cl)cc1-c1nc(N)nc(NC2CCCCC2)n1`, the inhibition is 58.1% (active).
`Cc1nc2ccccc2cc1C(=O)NCc1ccco1`: the inhibition was 1.1%.
Then `COc1ccccc1N1CCN(C(=O)C2CCN(C(=O)c3ccccc3Cl)CC2)CC1`, with 69.4% (active); and `COc1cccc(C(=O)Nc2cccc(-c3ccc4nncn4n3)c2)c1OC`, with -0.4%.
To `Cn1c(C(=O)NC2CCCCC2)cc2sccc21` belongs -4.8%; to `CSc1nsc(SCC(=O)Nc2cccc(NC(C)=O)c2)n1`, -3.8%; to `CC1=N/C(=C/c2ccco2)C(=O)O1`, -3.8%.
For `COc1cc(C2SCC(=O)N2CCCN(C)C)cc(OC)c1OC` (configuration not stated), the inhibition was -6.3%.
Regarding `COc1ccc(Cc2nnc(NC(=O)c3ccccc3F)s2)cc1`, the inhibition was -0.8%.
To `Cc1cc(NC(=O)COC(=O)COc2ccc(Cl)cc2C)c([N+](=O)[O-])cc1C` belongs 5.9%; to `COc1ccc(C2CC(c3ccc(C)cc3)=NN2C(=O)CCC(=O)O)cc1OC` (configuration not stated), 89.2% (active).
Then `CCc1nnc(NS(=O)(=O)c2ccc(NC(=O)c3cc4ccccc4oc3=O)cc2)s1`, with 1.9%; and `COc1ccc(NS(=O)(=O)c2ccc3c(c2)[C@H]2C=CC[C@H]2[C@@H](c2ccc(C(=O)O)cc2)N3)cc1`, with 4.5%.
To `COc1cccc(C(=O)NNC(=O)C(=O)N2CCCCC2)c1` belongs -8.5%; to `COc1cc(/C=C2/NC(=O)NC2=O)cc(Br)c1OCc1ccc(C(=O)O)cc1`, 26.8%; to `COc1ccc(C2=NN(C(=O)CCC(=O)O)C(c3ccc(OC)c(OC)c3)C2)cc1` (configuration not stated), -7.5%.
As to `O=C(O)C1CCC(N2C(=O)c3c(Cl)c(Cl)c(Cl)c(Cl)c3C2=O)CC1` (configuration not stated), the inhibition is 94.2% (active).
Turning to `Cc1ccc(NC(=O)c2cccc3ccccc23)cc1`, the inhibition is -8.7%.
As for `O=C(O)C1CCC(N2C(=O)C3CCCCC3C2=O)CC1` (configuration not stated), the inhibition is -12.2%.
Then `Cc1cc(Cl)ccc1OCc1n[nH]c(=S)n1C1CCCCC1`, with 4%; and `COc1cc(SC#N)ccc1N=Cc1c(C)[nH]n(-c2ccc(Cl)cc2)c1=O`, with 80.6% (active); and `COc1ccc(N2CCN(CCOc3ccc4c(C)cc(=O)oc4c3)CC2)cc1`, with 67.7% (active).
As to `CCC(C)NCCOCCOc1ccc(Cl)c(C)c1C` (configuration not stated), the inhibition is 76.9% (active).
On to `COc1ccc2[nH]c(C)c(CCNC(=S)Nc3ccccc3C)c2c1`, for which the inhibition was 0.8%.
Then `Cc1ccc(C)c(CN2C(=O)COc3ccc(C(=O)c4ccccc4C(=O)O)cc32)c1`, with 57.9% (active); and `CC1(C)CCC(=O)N(c2ccccc2)C1=O`, with -3%.
